Assay results reported in PubChem BioAssay (NCI).
Compounds without any hit were thinned out: in the full panel of roughly 83,000, 20% have a hit.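 Cells were grown in 96-well plates and exposed to the test compound at a single concentration for 48 hours; results are reported as percent growth, with values below 10 considered active.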 Calls of active or inactive are those of the source.

What was measured:
Assay in all cases: NCI-60 one-dose screen, 48 h (100 = growth as untreated, 0 = no growth, -100 = all killed)
Settings in all cases: 10 µM unless noted
HCT-15 colon = system: HCT-15 colon
HT29 colon = system: HT29 colon
SNB-19 CNS = system: SNB-19 CNS
U251 CNS = system: U251 CNS
PC-3 prostate = system: PC-3 prostate
SK-MEL-5 melanoma = system: SK-MEL-5 melanoma
UACC-62 melanoma = system: UACC-62 melanoma
LOX IMVI melanoma = system: LOX IMVI melanoma
SK-MEL-28 melanoma = system: SK-MEL-28 melanoma
SK-MEL-2 melanoma = system: SK-MEL-2 melanoma
EKVX NSCLC = system: EKVX NSCLC
SN12C renal = system: SN12C renal
UO-31 renal = system: UO-31 renal
TK-10 renal = system: TK-10 renal
ACHN renal = system: ACHN renal
A498 renal = system: A498 renal
CCRF-CEM leukemia = system: CCRF-CEM leukemia
MOLT-4 leukemia = system: MOLT-4 leukemia
CAKI-1 renal = system: CAKI-1 renal

Measured: growth

O=[N+]([O-])c1cnc(Sc2ccncn2)s1
active: HCT-15 colon -16% | SK-MEL-28 melanoma -61% | SK-MEL-2 melanoma -58% | UO-31 renal -88.3% | TK-10 renal 4.67% | ACHN renal -97.8% | CCRF-CEM leukemia -32.3% | MOLT-4 leukemia -42.3%
inactive: HT29 colon 55.5% | SNB-19 CNS 103% | U251 CNS 91.9% | PC-3 prostate 14.4% | SK-MEL-5 melanoma 88.2% | UACC-62 melanoma 70.4% | LOX IMVI melanoma 64.5% | EKVX NSCLC 61.7% | SN12C renal 63.6% | A498 renal 88%

COc1cc(/C=C/C(=O)N2CCN(C(=O)/C=C/c3cc(OC)c(OC)c(OC)c3)CC2)cc(OC)c1OC
inactive: HCT-15 colon 113% | HT29 colon 109% | SNB-19 CNS 105% | U251 CNS 103% | PC-3 prostate 102% | SK-MEL-5 melanoma 104% | UACC-62 melanoma 89.1% | LOX IMVI melanoma 101% | SK-MEL-28 melanoma 105% | SK-MEL-2 melanoma 110% | EKVX NSCLC 114% | SN12C renal 102% | UO-31 renal 88.5% | TK-10 renal 121% | ACHN renal 106% | CAKI-1 renal 119% | CCRF-CEM leukemia 98.6% | MOLT-4 leukemia 95.9%

COc1ccc(-c2nc(-c3nc4cc(C)c(C)cc4[nH]3)cc3c2[nH]c2ccccc23)cc1
inactive: SNB-19 CNS 82.7% | U251 CNS 10.5% | PC-3 prostate 40.9% | SK-MEL-5 melanoma 45.7% | SK-MEL-28 melanoma 39.5% | SK-MEL-2 melanoma 86.9% | SN12C renal 55.2% | UO-31 renal 56.3% | TK-10 renal 81.4% | ACHN renal 39.6% | CAKI-1 renal 66.2% | A498 renal 93.6% | MOLT-4 leukemia 12.7%
active: HCT-15 colon 3.41% | HT29 colon 1.21% | UACC-62 melanoma -0.969% | LOX IMVI melanoma -31.6% | CCRF-CEM leukemia -7.91%

CCCCCCCCN(CCCCCCCC)CCCCCCNc1cc(OC)cc2cccnc12
inactive: HCT-15 colon 109% | HT29 colon 28.1% | SNB-19 CNS 94.1% | U251 CNS 84.9% | PC-3 prostate 67.2% | SK-MEL-5 melanoma 103% | UACC-62 melanoma 110% | LOX IMVI melanoma 32.3% | SK-MEL-28 melanoma 106% | SK-MEL-2 melanoma 105% | EKVX NSCLC 87.4% | SN12C renal 63.4% | UO-31 renal 55.2% | TK-10 renal 118% | ACHN renal 91.4% | CAKI-1 renal 72% | A498 renal 110% | MOLT-4 leukemia 50%

CCOC(=O)c1ccc(NC(=O)N2CC(C)OC(C)C2)cc1 (centres undefined)
active: UO-31 renal 4.84%
inactive: HCT-15 colon 96.2% | HT29 colon 101% | SNB-19 CNS 93.2% | U251 CNS 97.4% | PC-3 prostate 103% | SK-MEL-5 melanoma 99.7% | UACC-62 melanoma 87.6% | LOX IMVI melanoma 96% | SK-MEL-28 melanoma 98.5% | SK-MEL-2 melanoma 113% | EKVX NSCLC 108% | SN12C renal 97.4% | TK-10 renal 125% | ACHN renal 96.7% | A498 renal 80.6% | CCRF-CEM leukemia 102% | MOLT-4 leukemia 99.9%

N/C(=N\S(=O)(=O)c1ccccc1)Nc1nc2ccccc2s1
inactive: HCT-15 colon 104% | HT29 colon 92.1% | SNB-19 CNS 99% | U251 CNS 96.7% | PC-3 prostate 83.9% | SK-MEL-5 melanoma 90.5% | UACC-62 melanoma 76.6% | LOX IMVI melanoma 97.5% | SK-MEL-28 melanoma 109% | SK-MEL-2 melanoma 93.1% | EKVX NSCLC 86.9% | SN12C renal 86.1% | UO-31 renal 74.2% | TK-10 renal 108% | ACHN renal 94.7% | CAKI-1 renal 89.3% | A498 renal 118% | MOLT-4 leukemia 99.4%

COc1ccc(C2CC(c3ccc(OC)cc3OC)=NN2c2ccc(S(N)(=O)=O)cc2)cc1 (centres undefined)
inactive: HCT-15 colon 75% | HT29 colon 71.8% | SNB-19 CNS 85.7% | U251 CNS 79.3% | PC-3 prostate 56% | SK-MEL-5 melanoma 91.6% | UACC-62 melanoma 77.2% | LOX IMVI melanoma 101% | SK-MEL-28 melanoma 125% | SK-MEL-2 melanoma 94.6% | EKVX NSCLC 87.5% | SN12C renal 90.8% | UO-31 renal 86.8% | TK-10 renal 105% | ACHN renal 107% | A498 renal 102% | CCRF-CEM leukemia 75.5% | MOLT-4 leukemia 61.8%

CCOC(=O)c1cc(C(=O)c2cc(OC)c(OC)c(OC)c2)n2c1ccc1ccccc12
active: HT29 colon 9.65% | SK-MEL-5 melanoma 9.89% | A498 renal -10.9% | CCRF-CEM leukemia 8.36%
inactive: HCT-15 colon 25.7% | SNB-19 CNS 35.1% | U251 CNS 49% | PC-3 prostate 21.9% | UACC-62 melanoma 32.1% | LOX IMVI melanoma 40.4% | SK-MEL-28 melanoma 55.9% | SK-MEL-2 melanoma 50.2% | EKVX NSCLC 52.2% | SN12C renal 25.3% | UO-31 renal 32.2% | TK-10 renal 80.6% | ACHN renal 33.5% | MOLT-4 leukemia 33.4%

CCOC(=O)c1c(NS(=O)(=O)c2ccc(C)cc2)sc2c1CCC1(C2)OCCO1
inactive: HCT-15 colon 98.3% | HT29 colon 104% | SNB-19 CNS 98.7% | U251 CNS 99.1% | PC-3 prostate 87.1% | SK-MEL-5 melanoma 95.2% | UACC-62 melanoma 78.2% | LOX IMVI melanoma 98.9% | SK-MEL-28 melanoma 101% | SK-MEL-2 melanoma 90.3% | EKVX NSCLC 94.6% | SN12C renal 95.1% | UO-31 renal 82.6% | TK-10 renal 120% | ACHN renal 95.1% | CAKI-1 renal 85.1% | A498 renal 98% | MOLT-4 leukemia 85.8%

CCC(=O)OC1=CN2C(=NC(c3ccc(N)cc3)=CC2c2cc(OC)c(OC)c(OC)c2)S1 (centres undefined)
inactive: HCT-15 colon 27.6% | SNB-19 CNS 83.8% | U251 CNS 46.3% | PC-3 prostate 49% | SK-MEL-5 melanoma 66.9% | UACC-62 melanoma 78% | LOX IMVI melanoma 45.3% | SK-MEL-28 melanoma 50.8% | SK-MEL-2 melanoma 64% | SN12C renal 53.5% | UO-31 renal 58.7% | TK-10 renal 79.2% | ACHN renal 60.5% | A498 renal 81.9% | MOLT-4 leukemia 39.8%
active: HT29 colon 3.44% | CCRF-CEM leukemia 8.95%

Cc1ccc(-c2csc(NC(=O)CCCCl)n2)cc1
inactive: HCT-15 colon 95.1% | HT29 colon 93.9% | SNB-19 CNS 86.5% | U251 CNS 95.4% | PC-3 prostate 95.4% | SK-MEL-5 melanoma 93.9% | UACC-62 melanoma 88.6% | LOX IMVI melanoma 98.3% | SK-MEL-28 melanoma 107% | SK-MEL-2 melanoma 92.2% | SN12C renal 89.2% | UO-31 renal 74.5% | TK-10 renal 98.8% | ACHN renal 99.2% | CAKI-1 renal 91.6% | A498 renal 82.3% | CCRF-CEM leukemia 96.3% | MOLT-4 leukemia 79.1%

O=S(=O)(c1ccc(OCCO)cc1)c1ccc(OCCO)cc1
inactive: HCT-15 colon 99% | HT29 colon 97.6% | SNB-19 CNS 108% | U251 CNS 93.2% | PC-3 prostate 85% | SK-MEL-5 melanoma 89.7% | UACC-62 melanoma 101% | LOX IMVI melanoma 105% | SK-MEL-28 melanoma 79% | EKVX NSCLC 108% | SN12C renal 106% | UO-31 renal 80.6% | TK-10 renal 94.6% | ACHN renal 102% | CAKI-1 renal 98.9% | A498 renal 107% | MOLT-4 leukemia 83.2%
active: CCRF-CEM leukemia -21.9%

O=C1/C(=C/c2ccc(Cl)cc2)CN(Cc2cn(CCNc3ccnc4cc(Cl)ccc34)nn2)C/C1=C\c1ccc(Cl)cc1
active: HCT-15 colon -82% | HT29 colon -100% | SNB-19 CNS -92.2% | U251 CNS -100% | PC-3 prostate -86.5% | SK-MEL-5 melanoma -100% | UACC-62 melanoma -87.1% | LOX IMVI melanoma -93% | SK-MEL-28 melanoma -100% | SK-MEL-2 melanoma -89% | SN12C renal -76.1% | UO-31 renal -97.1% | TK-10 renal -89% | ACHN renal -100% | CAKI-1 renal 6.59% | A498 renal -100% | CCRF-CEM leukemia -7.97% | MOLT-4 leukemia -20.7%

Cc1csc(NC(c2ccccc2)c2c(C)nc3ccccn23)n1 (centres undefined)
inactive: HCT-15 colon 100% | HT29 colon 98% | SNB-19 CNS 93.5% | U251 CNS 94.7% | PC-3 prostate 82.6% | SK-MEL-5 melanoma 99.6% | UACC-62 melanoma 94.2% | LOX IMVI melanoma 96.5% | SK-MEL-28 melanoma 110% | SK-MEL-2 melanoma 107% | SN12C renal 99.9% | UO-31 renal 76% | TK-10 renal 111% | ACHN renal 102% | CAKI-1 renal 94.5% | A498 renal 70.9% | CCRF-CEM leukemia 101% | MOLT-4 leukemia 92.3%

O=C(Nc1ccc2c(c1)OCO2)C(=O)c1c[nH]c2cc(F)ccc12
active: LOX IMVI melanoma 8.88%
inactive: HCT-15 colon 57.2% | HT29 colon 62% | SNB-19 CNS 85.1% | U251 CNS 58.4% | PC-3 prostate 63.8% | SK-MEL-5 melanoma 58% | UACC-62 melanoma 22% | SK-MEL-28 melanoma 30.7% | EKVX NSCLC 72.4% | SN12C renal 79.5% | UO-31 renal 71.2% | TK-10 renal 72.7% | ACHN renal 44.9% | CAKI-1 renal 32.7% | A498 renal 55% | MOLT-4 leukemia 63.1%

COc1ccc(/C=C2\CN(Cc3cn(CCNc4ccnc5cc(Cl)ccc45)nn3)C/C(=C\c3ccc(OC)c(OC)c3)C2=O)cc1OC
active: HT29 colon -42.4% | U251 CNS 6.39% | UACC-62 melanoma 7.74% | LOX IMVI melanoma -28.3% | SK-MEL-2 melanoma -19.7% | SN12C renal -0.659% | TK-10 renal 8.71% | CCRF-CEM leukemia 0.689% | MOLT-4 leukemia -3.65%
inactive: HCT-15 colon 76% | SNB-19 CNS 58.1% | PC-3 prostate 12.1% | SK-MEL-5 melanoma 10.8% | SK-MEL-28 melanoma 21.6% | UO-31 renal 80.5% | ACHN renal 51.4% | CAKI-1 renal 97.4% | A498 renal 32.5%

CCN(CC)CCOC(=O)C(c1ccccc1)(c1ccccc1)C(C)C
inactive: HCT-15 colon 95.9% | HT29 colon 61.4% | SNB-19 CNS 97.1% | U251 CNS 87.2% | PC-3 prostate 69% | SK-MEL-5 melanoma 90.6% | UACC-62 melanoma 100% | LOX IMVI melanoma 71.5% | SK-MEL-28 melanoma 106% | EKVX NSCLC 81.6% | SN12C renal 88.1% | UO-31 renal 51.7% | TK-10 renal 91.6% | ACHN renal 92.8% | CAKI-1 renal 66.8% | A498 renal 70.5% | CCRF-CEM leukemia 86.4% | MOLT-4 leukemia 86.7%
